Compounds without any hit were thinned out: in the full panel of roughly 83,000, 20% have a hit.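 48-hour exposure, single concentration, 96-well plates; percent growth endpoint where 0 means no net growth. Active: below 10.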 Values without a mark were called inactive. Activity calls are given as the source filed them.
tested on: HL-60(TB) leukemia; experiment: NCI-60 one-dose screen, 48 h (100 = growth as untreated, 0 = no growth, -100 = all killed); settings: 10 µM unless noted

Point of comparison: `COc1ccc(NC(=O)CCn2cnc3c(cc(-c4ccccc4)n3-c3ccccc3)c2=O)cc1`, growth 95.9%. Against it:
- O=C(Nc1ccccc1F)Nc1ccccc1Cl — lower, 52%
- CCCCCCCCCCCCCCCCNC(=S)N/N=C/c1ccc(OC)cc1 — lower, 94.3%
- Cc1ccc(S(=O)(=O)n2cc(C(=O)C(=O)Nc3ccncc3)c3ccccc32)cc1 — lower, 16.1%
- N#Cc1c(-c2ccc(Cl)cc2)nc(N/N=C/c2cccc(Br)c2)nc1N1CCOCC1 — lower, 40.6%
- CCCCCCCCCCCCCCn1cc(C2=C(c3coc4ccc(OC)cc34)C(=O)NC2=O)c2ccccc21 — higher, 129%
- C[C@@H](C[C@H](CC1CC1)c1ccccc1)c1ccc2ccccc2c1 — higher, 107%
- CC(=O)OC[C@H]1OC(Sc2sc(C(=O)c3ccc(Br)cc3)c(N)c2-c2nc3ccccc3s2)[C@H](OC(C)=O)[C@@H](OC(C)=O)[C@@H]1OC(C)=O (stereo partly drawn) — higher, 113%
- CC(C)NC(=O)N1C(=O)CCC1NNC(=O)c1ccc([N+](=O)[O-])cc1 (stereo not drawn) — higher, 107%
- CCOC(=O)c1cn2ncnc(Oc3ccc(NC(=O)NCCN(C)C)c(Cl)c3)c2c1C — higher, 98.6%

For `CCOC(=O)C1=C(N)Oc2c(sc3c(C)cccc23)C1c1ccc(Cl)cc1` (stereo not drawn), the growth was 1.5% (active).
With `CCN1C(=O)N(CC)C2C1NN=c1s/c(=C3\C(=O)N(C4CCCC4)c4ccccc43)c(=O)n12` (stereo not drawn) the growth was -44.5% (active).
With `CC([C@H]1CCC2C3CCC4C[C@@H](NC=O)CC[C@]4(C)C3CC[C@@]21C)N(C)C` (stereo partly drawn) the growth was -61.1% (active).
